Among all 1,200 compounds or so, about 600 (50%) were called active. The set was probably picked from earlier hits. The list shows a part of the results. Entries with a potency or affinity are not part of this list. A number with no mark means an inactive call. Cut-off read from the data, not from the text of the source: active = inhibition above about 42%; inactive = the rest.

For this assay, the target named is SUMO-conjugating enzyme UBC9 (Homo sapiens) (UniProt P63279). The assay is described as follows: SUMOylation inhibitor hit validation, confirmation, SUMOylation inhibitor project, biochemical, AlphaScreen (AID 2018). The following applies: AlphaScreen in vitro SUMOylation assay; at 35 µM; hits give high values.
SUMO-conjugating enzyme UBC9 (Homo sapiens), sequence (P63279 whole entry, looked up): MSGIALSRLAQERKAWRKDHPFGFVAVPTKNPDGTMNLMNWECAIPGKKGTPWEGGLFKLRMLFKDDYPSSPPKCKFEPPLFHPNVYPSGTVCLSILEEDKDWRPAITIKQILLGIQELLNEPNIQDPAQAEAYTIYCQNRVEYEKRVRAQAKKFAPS
By inhibition is commonly meant the drop in the measured response relative to a control, in per cent. Take `Fc1ccc(NC(=S)Nc2ccc3nccnc3c2)cc1`: the inhibition is 25%.
The value for `Cc1ccc(C)c(-c2nc3ccc(N)cc3[nH]2)c1` was 8.5%.
Then `Clc1ccc(-c2nnc3c4ccccc4nc(N4CCOCC4)n23)cc1Cl`, with 4%.
Then `Cc1ccc(NC(=S)Nc2cccc3cnccc23)cc1C`, with 31.1%; and `O=[N+]([O-])c1ccc(N2CCN(CCO)CC2)c2ncccc12`, with -17.2%; and `CCCN(CC1CC1)c1nc(N)c2c(N)nc(OC)cc2c1C#N`, with 16.9%.
Regarding `O=C(N/N=C/c1ccc(N2CCOCC2)cc1)c1ccccc1NS(=O)(=O)c1cccs1`, the inhibition was 17.4%.
Then `Nc1ccc2c(c1)C/C(=C/c1ccco1)C2=O`, with 13.8%; and `S=c1[nH]nc(-c2ccco2)n1/N=C/C=C/c1ccco1`, with 25.8%; and `Cc1cc(/C=C2\SC(=S)NC2=O)c(C)[nH]1`, with 65.4% (active).
The value for `O=c1c(-c2ccccc2)coc2c(CN3CCCC3)c(O)ccc12` was -8%; that for `COc1ccc(C2C(C(C)=O)=C(O)C(=O)N2C)c(OC)c1` (stereo not drawn) was -14.2%; that for `Oc1ccc(N=Cc2ccc(-c3cccs3)s2)cc1` was 52.6% (active).
With `C=CCn1c(N)c(C(=O)OC(C)(C)C)c2nc3ccccc3nc21`, the inhibition is 5.9%.
Then `COc1ccc(-n2c3nc4ccccc4nc3c3c(=N)oc(C)nc32)cc1`, with 64% (active); and `COC(=O)c1ccccc1NC1=C/C(=N\S(=O)(=O)c2cccs2)c2ccccc2C1=O`, with 102% (active).
Then `COc1ccc(C=Nc2ccc3[nH]ncc3c2)c(O)c1`, with 19.3%.
The value for `COc1cc(C)c2c(c1C=O)Oc1c(c(C)c(O)c3c1C(O)OC3=O)OC2=O` (stereo not drawn) was 95% (active); that for `CC(=O)Nc1ccc(-c2cn3cccnc3n2)cc1` was 5.9%.
As to `CCOC(=O)C1CC(=O)c2cc(OC)c(OC)cc2C1` (stereo not drawn), the inhibition is 12.9%.
Then `Nc1nnc(CC(=O)N/N=C/c2cc([N+](=O)[O-])cc(Br)c2O)s1`, with 102% (active).
Turning to `CC(C)Cn1c(N)c(C(=O)NCc2cccs2)c2nc3ccccc3nc21`, the inhibition was -100%.
The value for `C(=N\C(/N=C/c1ccco1)c1ccco1)/c1ccco1` was 30%.
The value for `Nc1ccc2c(c1)sc1ccccc12` was 20.5%; that for `C[n+]1cccc2c(Br)ccc([O-])c21` was 102% (active); that for `CN1C(=O)c2cccc3c(S(=O)(=O)NCCc4ccccc4)ccc1c23` was -13%.
Take `Fc1cccc(NC(=S)Nc2cccc3ccccc23)c1`: the inhibition is 24.1%.
The value for `Cc1ccc2[nH]c3c(c2c1)CN(C(=O)CN1CCN(c2cccc(C)c2C)CC1)CC3` was 41.7%; that for `COC1=C(Nc2ccccc2OC)C(=O)c2ccccc2C1=O` was 96.4% (active).
The value for `CCC(C)(C)n1nnnc1CN(Cc1cc2cc(OC)c(OC)cc2[nH]c1=O)C1CCCC1` was 2.2%; that for `CCOC(=O)c1c(NC(=O)C2C3C=CC(CC3)C2C(=O)O)sc(C)c1CC` (stereo not drawn) was 20%; that for `Fc1ccc(-c2ccnc3nc(N4CCOCC4)nn23)cc1` was -6.1%.
Turning to `O=[N+]([O-])c1c(NCCO)cc(N2CCC3(CC2)OCCO3)c2nonc12`, the inhibition is 8.2%.
In the case of `O=C(O)COc1ccccc1C(Nc1cccnc1)c1cc(Cl)c2cccnc2c1O` (stereo not drawn), the inhibition was 102% (active).
Take `Cc1c(C(=O)O)cccc1-c1ccc(/C=C2\SC(=O)NC2=O)o1`: the inhibition was 48.8% (active).
The value for `O=C(c1csc(Nc2cccc3ccccc23)n1)N1CCCC1` was 19.2%; that for `CC(=O)c1ccc2c(c1)C1C=CCC1C(C(=O)O)N2` (stereo not drawn) was 101% (active).
Then `CC1=NN(c2ccccc2)C(=O)C1`, with 53.2% (active); and `COc1ccc(N(C)C(=O)Nc2ccc3nsnc3c2)cc1`, with 7.7%; and `NCCc1ccc(O)c(O)c1`, with -6.3%.
Then `CCN(CC)c1cc(Cl)c2nonc2c1N`, with 16.4%; and `Cc1ccc(S(=O)(=O)C(C#N)c2nc3ccccc3nc2N2CCCC2)cc1` (stereo not drawn), with 44.2% (active).
As for `N#Cc1c(N)nc2c(c1-c1ccc3c(c1)OCO3)CCc1ccccc1-2`, the inhibition is -58.5%.
Take `O=C(O)CSc1cc(C(=O)c2cc(F)ccc2O)cn2c(=O)c3c(-c4ccccc4)csc3nc12`: the inhibition is 95.3% (active).
Then `Cc1oc2c(c(C)cc3oc(=O)c(CC(=O)NCC(=O)NCC(=O)NCC(C)O)c(C)c32)c1C` (stereo not drawn), with -15.6%; and `COC1=C(Nc2ccccc2)C(=O)c2ccccc2C1=O`, with 93% (active).
For the compound `Cc1cc2c(NC(=O)Nc3ccccc3)cccc2nn1`, the inhibition was 26.1%.
Then `CC(C)(C)C(=O)NC(Nc1cccc2cccnc12)C(Cl)(Cl)Cl` (stereo not drawn), with 7.9%; and `COc1ccc(-c2cc(C(F)(F)F)n3ncc(C(=O)NCc4ccco4)c3n2)cc1`, with 32.4%; and `S=c1[nH]nc(-c2ccccc2Cl)n1/N=C/C=C/c1ccco1`, with 34.1%.
Then `Cc1nn2c3c(cnc2c1-c1ccc(Cl)cc1)C(=O)CC(c1ccco1)C3` (stereo not drawn), with 9.7%.
As for `O=c1cc2c(=O)oc3cc(O)c(O)oc3c2c(O)c1O`, the inhibition was 89.8% (active).
Take `CCc1cc2c(=O)c(Oc3ccccc3F)c(C)oc2c(CN(C)C)c1O`: the inhibition was -4.3%.
Turning to `Cc1ccc(S(=O)(=O)C(C#N)c2nc3ccccc3nc2N2CC(C)OC(C)C2)cc1C` (stereo not drawn), the inhibition is 22.8%.
As to `O=C(c1cccn2c(=O)c3cc(Cl)ccc3nc12)N1CCOCC1`, the inhibition is 5.9%.
The value for `COc1ccc(N2C(=O)[C@@H]3[C@H](C2=O)[C@H]2c4ccccc4C=CN2[C@@H]3C(C)=O)cc1` was 53.6% (active); that for `O=C(CSc1ncccn1)NCc1ccc2c(c1)OCO2` was -9.4%.
`COc1ccccc1Oc1c(C)oc2cc(OC(=O)c3ccco3)ccc2c1=O`: the inhibition is 18.7%.
Then `CC(C)(C)c1cc(=O)n(-c2ccccc2)[nH]1`, with 22.8%; and `CC(C)NC(=O)N1CCC(n2nccc2NC(=O)CCOc2ccccc2)CC1`, with 9%; and `N#Cc1cnn2c(-c3ccccc3)ccnc12`, with 3.3%.
Then `COC12NC(=O)N(C)C1(OC)C(=O)N(C)C(=O)N2C` (stereo not drawn), with -6.8%.
As to `CC(C)(C)C1CCC2(CC1)Nc1cccc3cccc(c13)N2`, the inhibition is 52.8% (active).
The value for `COc1cc(/C=C2\C(=O)N(CCC#N)N=C2C)c(Br)cc1OC(C)C` was -16.2%.
Then `Cc1ccc(S(=O)(=O)NNC(=S)Nc2c(Cl)cccc2Cl)cc1`, with -0.4%; and `O=[N+]([O-])c1ccc(Cl)c(C2Nc3cccc4cccc(c34)N2)c1`, with 30.6%; and `COc1ccccc1CCNC(=O)CSc1ccc(-c2ccco2)nn1`, with 19%.
With `CCC(NC(=O)Cc1c(C)c2c(cc(C)c3c(C)c(C)oc32)oc1=O)C(=O)O` (stereo not drawn), the inhibition was 26.9%.

The values above are taken from PubChem BioAssay AID2018 (Sanford-Burnham Center for Chemical Genomics, 2009).
